# Records with an inconclusive call do not appear. Entries that show only a call come without a potency. Calls of active or inactive are those of the source. Calls come from the whole dose curve; as a rule, active = well fitted cell-killing curve with a large enough effect; inconclusive = small, poorly fitted or top-dose-only effect, or effect the other way; inactive = no such curve, though single readings can be large or run the other way.
# Tests used:
# [1] = Quantitative High-Throughput drug screen in 47 multiple myeloma cell lines against the NCATS MIPE library collection: INA6_PLB cell viability assay (AID 1918965; note: nearly all actives have a fitted effect of over 55% in size)
# How it was run: (§1)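 Approved and investigational drugs from MIPE 4.0 were added by pin tool to 500 cells per well. After 48 hours at 37C, ATP-based CellTiter-Glo luminescence indicated remaining viability.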
# [2] = Quantitative High-Throughput drug screen in 47 multiple myeloma cell lines against the NCATS MIPE library collection: H1112_PLB cell viability assay (AID 1918967; note: nearly all actives have a fitted effect of over 30% in size)
# How it was run: (§2)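 We plated 500 myeloma cells per well, pinned in MIPE 4.0 compounds, and incubated for 48 hours at 37C. ATP was then quantified with CellTiter-Glo, with DMSO and media-only wells defining 100% and 0%.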
# [3] = Quantitative High-Throughput drug screen in 47 multiple myeloma cell lines against the NCATS MIPE library collection: Karpas25_ECACC cell viability assay (AID 1918968; note: nearly all actives have a fitted effect of over 35% in size)
# How it was run: as §2
# [4] = Quantitative High-Throughput drug screen in 47 multiple myeloma cell lines against the NCATS MIPE library collection: KMS27_JCRB cell viability assay (AID 1918970); note: nearly all actives have a fitted effect of over 30% in size
# How it was run: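 ATP-based viability (CellTiter-Glo luminescence) is measured in cells treated 48 h with approved and investigational drugs at 37 °C. Controls are DMSO-only wells for full viability and media-only wells for none.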
# [5] = Quantitative High-Throughput drug screen in 47 multiple myeloma cell lines against the NCATS MIPE library collection: KMS12PE_JCRB cell viability assay (AID 1918972); note: nearly all actives have a fitted effect of over 30% in size; for viability: series mostly up to about 46 µM
# How it was run: as §1
# [6] = Quantitative High-Throughput drug screen in 47 multiple myeloma cell lines against the NCATS MIPE library collection: JJN3_DSMZ cell viability assay (AID 1918966; note: nearly all actives have a fitted effect of over 50% in size)
# How it was run: as §2
# [7] = Quantitative High-Throughput drug screen in 47 multiple myeloma cell lines against the NCATS MIPE library collection: MMM1_PLB cell viability assay (AID 1918976); note: nearly all actives have a fitted effect of over 35% in size
# How it was run: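 MIPE 4.0 approved/investigational drugs; 500 cells/well; 48 h 37 °C humidified 5% CO2; CTG luminescence readout; DMSO = 100%, media = 0% viability.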
# [8] = Quantitative High-Throughput drug screen in 47 multiple myeloma cell lines against the NCATS MIPE library collection: KMS26_JCRB cell viability assay (AID 1918975); note: nearly all actives have a fitted effect of over 45% in size
# How it was run: (§3)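 qHTS of the MIPE 4.0 collection: 500 myeloma cells/well, 48 h drug exposure at 37C in 5% CO2, then CellTiter-Glo for 5 min at room temperature before luminescence reading.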
# [9] = Quantitative High-Throughput drug screen in 47 multiple myeloma cell lines against the NCATS MIPE library collection: KMS20_JCRB cell viability assay (AID 1918973); note: nearly all actives have a fitted effect of over 45% in size
# How it was run: as §2
# [10] = Quantitative High-Throughput drug screen in 47 multiple myeloma cell lines against the NCATS MIPE library collection: KMS12BM_JCRB cell viability assay (AID 1918971); note: nearly all actives have a fitted effect of over 35% in size
# How it was run: as §3
# Potency is the fitted concentration of half-maximal effect.
smiles,measurement,setting,value
COc1ccc(C(=O)c2c(C)n(CCN3CCOCC3)c3cc(I)ccc23)cc1,Potency,[1],8.33 µM (active)
same,Potency,[2],16.6 µM (active)
same,Potency,[3],18.7 µM (active)
same,Potency,[4],13.2 µM (active)
CC(C)(O)C(=O)Nc1ccc([N+](=O)[O-])c(C(F)(F)F)c1,Potency,[1],7.43 µM (active)
same,Potency,[2],9.35 µM (active)
same,Potency,[3],9.35 µM (active)
same,Potency,[4],14.8 µM (active)
same,Potency,[5],23.5 µM (active)
C=C1C[C@H]2[C@H]3CCC(=O)[C@@]3(C)CC[C@@H]2[C@@]2(C)C=CC(=O)C=C12,Potency,[1],20.9 µM (active)
same,Potency,[6],14.8 µM (active)
same,Potency,[3],16.6 µM (active)
same,Potency,[4],18.7 µM (active)
same,Potency,[5],29.6 µM (active)
same,Potency,[7],6.62 µM (active)
COc1cccc2c1[C@]13CCN(CC4CC4)[C@H](C2)[C@]1(OC)CCC(=O)C3,Potency,[1],inactive
same,Potency,[2],inactive
same,Potency,[3],inactive
same,Potency,[4],inactive
same,Potency,[5],inactive
same,Potency,[8],inactive
Clc1ccccc1C(c1ccccc1)(c1ccccc1)n1cccn1,Potency,[1],inactive
same,Potency,[2],inactive
same,Potency,[4],inactive
same,Potency,[5],inactive
C#CC1(O)CCC2C3CCC4=CC(=O)CCC4(C)C3CCC21C (configuration not stated),Potency,[1],inactive
same,Potency,[2],inactive
same,Potency,[3],inactive
same,Potency,[4],inactive
same,Potency,[7],9.35 µM (active)
C1=C2CCCN[C@H]2[C@@H]2C[C@H]1[C@@H]1CCCCN1C2,Potency,[6],inactive
same,Potency,[2],inactive
same,Potency,[3],inactive
same,Potency,[4],inactive
same,Potency,[5],inactive
same,Potency,[8],inactive
CC(C)[C@H]1C(=O)N[C@H](CO)Cc2c[nH]c3cccc(c23)N1C,Potency,[2],inactive
same,Potency,[8],inactive
same,Potency,[7],inactive
CCOC(=O)Nc1ccc(NCc2ccc(F)cc2)cc1N,Potency,[2],10.5 µM (active)
same,Potency,[8],inactive
same,Potency,[7],inactive
C[C@]12CC[C@H]3[C@@H](CCC4=CC(=O)CC[C@@]43C)[C@H]1CC[C@H]2OC(=O)CCC1CCCC1,Potency,[3],inactive
same,Potency,[4],inactive
same,Potency,[5],inactive
same,Potency,[7],23.5 µM (active)
C=C[C@@H]1CN2CCC1C[C@@H]2[C@@H](O)c1ccnc2ccccc12 (some centres not stated),Potency,[1],23.5 µM (active)
same,Potency,[3],8.33 µM (active)
same,Potency,[4],5.26 µM (active)
same,Potency,[7],18.7 µM (active)
Cc1c(N)nc([C@H](CC(N)=O)NC[C@@H](N)C(N)=O)nc1C(=O)N[C@H](C(=O)N[C@@H](C)[C@H](O)[C@@H](C)C(=O)N[C@@H](C(=O)NCCc1nc(-c2nc(C(=O)NCCC[S+](C)C)cs2)cs1)[C@@H](C)O)C(O[C@H]1O[C@H](CO)[C@H](O)[C@@H](O)[C@@H]1O[C@H]1O[C@H](CO)[C@@H](O)[C@H](OC(N)=O)[C@H]1O)c1cnc[nH]1 (some centres not stated),Potency,[2],5.9 µM (active)
same,Potency,[4],0.296 µM (active)
COC1=C[C@@H]2[C@@H]3Cc4ccc(OC)c(O)c4[C@]2(CCN3C)CC1=O,Potency,[1],8.33 µM (active)
same,Potency,[3],2.96 µM (active)
same,Potency,[9],1.66 µM (active)
c1cc2c(cc1[C@H]1OC[C@H]3[C@H]1CO[C@H]3c1ccc3c(c1)OCO3)OCO2,Potency,[1],inactive
same,Potency,[4],inactive
COc1ccc2c(c1)[C@]13CCCCC1C(C2)N(C)CC3 (some centres not stated),Potency,[1],inactive
same,Potency,[3],inactive
same,Potency,[4],inactive
same,Potency,[10],inactive
same,Potency,[7],inactive
O=C(N[C@H]1CN2CCC1CC2)c1ccc(Cl)cc1,Potency,[8],inactive
CC(O)=C(C#N)C(=O)Nc1cc(Br)ccc1Br,Potency,[2],0.935 µM (active)
same,Potency,[5],5.9 µM (active)
same,Potency,[8],18.7 µM (active)
same,Potency,[7],16.6 µM (active)
O=C(N[C@@H](COc1ccc2[nH]c(=O)[nH]c2c1)c1ccccc1)c1cccn(Cc2ccc(F)c(F)c2)c1=O,Potency,[4],20.9 µM (active)
O=C(Oc1ccc([N+](=O)[O-])cc1)N1CCN(Cc2cccc(Oc3ccccc3)c2)CC1,Potency,[4],inactive
C[C@]12COC(=O)C[C@@H]1CC[C@@H]1[C@H]2CC[C@@]2(C)[C@H]1CC[C@]2(C)O,Potency,[6],inactive
same,Potency,[2],inactive
same,Potency,[5],inactive
same,Potency,[8],inactive
C#C[C@]1(O)C=C[C@@H]2[C@@H]3CCC4=CC(=O)CC[C@@H]4[C@H]3CC[C@@]21CC,Potency,[2],inactive
same,Potency,[3],inactive
same,Potency,[8],inactive
CN(C)NC(=O)CCC(=O)O,Potency,[2],inactive
same,Potency,[3],inactive
same,Potency,[4],inactive
same,Potency,[10],7.43 µM (active)
same,Potency,[8],inactive
same,Potency,[7],inactive
